A selection: hits, their analogues and other compounds. The true share with any hit is near 0.55%.
TRPV1_ag: human TRPV1 agonism; hit rate 0.19% among 320,000; AID 540275; Q8NER1; activation, % at 8.33 µM; TRPV1-expressing cells, Fluo-8 calcium influx, agonist mode; in the data active means activation above about 80%; inconclusive means between about 30% and that limit; further: 0% is about no effect
Target sequence (Q8NER1 whole entry, looked up): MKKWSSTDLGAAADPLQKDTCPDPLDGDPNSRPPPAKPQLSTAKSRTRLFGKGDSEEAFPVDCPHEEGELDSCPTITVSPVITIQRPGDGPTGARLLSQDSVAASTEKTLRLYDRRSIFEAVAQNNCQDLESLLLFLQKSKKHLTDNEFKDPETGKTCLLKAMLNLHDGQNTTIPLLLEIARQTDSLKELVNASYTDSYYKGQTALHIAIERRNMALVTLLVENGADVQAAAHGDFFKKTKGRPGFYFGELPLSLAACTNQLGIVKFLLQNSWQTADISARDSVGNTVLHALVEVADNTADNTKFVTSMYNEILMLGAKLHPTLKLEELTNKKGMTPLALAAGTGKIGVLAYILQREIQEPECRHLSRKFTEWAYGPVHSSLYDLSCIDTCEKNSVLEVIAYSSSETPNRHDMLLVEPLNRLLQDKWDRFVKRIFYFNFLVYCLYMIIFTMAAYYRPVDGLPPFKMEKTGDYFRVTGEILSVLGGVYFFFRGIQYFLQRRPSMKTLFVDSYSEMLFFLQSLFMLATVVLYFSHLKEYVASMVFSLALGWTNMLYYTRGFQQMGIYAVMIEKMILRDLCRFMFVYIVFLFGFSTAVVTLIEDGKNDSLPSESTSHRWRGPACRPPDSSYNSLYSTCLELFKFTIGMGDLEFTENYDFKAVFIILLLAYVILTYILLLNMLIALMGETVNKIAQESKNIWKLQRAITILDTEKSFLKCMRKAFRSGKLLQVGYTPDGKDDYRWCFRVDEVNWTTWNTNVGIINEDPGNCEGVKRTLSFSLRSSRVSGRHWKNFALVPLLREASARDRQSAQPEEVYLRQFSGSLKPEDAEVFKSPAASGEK
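Cells expressing TRPV1 were dye-loaded with Fluo-8 and read kinetically: 10 s baseline, 3 min after compound (agonist portion), then 2 min after EC20 capsaicin (allosteric enhancer portion). Calcium-bound dye fluorescence at 480/520 nm.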
TRPV1_PAM: human TRPV1 potentiation | hit rate 0.02% among 320,000 | Q8NER1 | potentiation, % at 8.33 µM | TRPV1-expressing cells, Fluo-8 calcium influx, capsaicin EC20 potentiation; in the data active means potentiation above about 80%; inconclusive means between about 30% and that limit; further: 0% is about no effect
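Fluo-8 calcium influx in TRPV1-expressing cells, kinetic read (ex 480/em 520 nm). Compound added and read 3 min for agonist activity, followed by capsaicin at EC20 final and 2 min further read for enhancement.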
IMPase_Li_cell: cell-permeable IMPase inhibitors with lithium potentiation. Potency, µM (top dose mostly 59.4 µM), for inactives: at the top dose activity, negative = IMPase inhibition, actives largely listed as inhibitors. CHO-M1 cells, IP1 TR-FRET (IP-One), carbachol + lithium. hit rate 0.35% among 210,000;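 further: IP1 builds up when IMPase is blocked and the TR-FRET signal falls; potency means the concentration at half of the fitted maximal effect; plate controls were basal vehicle for no effect and high inhibitor control for full effect; nearly all actives have a fitted effect of over 50% in size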
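CHO cells stably expressing M1 receptor (2000/well) were cultured 16–30 h, then exposed to compounds with a small lithium addition for 30 min at 37C. IP1 was measured by TR-FRET competition; AC50 from Hill fits.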
A-T_KAP1_phos: potential ataxia-telangiectasia treatment; F2112 A-T fibroblasts, KAP-1 phosphorylation AlphaLISA; neocarzinostatin DNA damage 30 min before lysis; Potency, µM (titrated, usually from 57.5 µM), inactives show at the highest dose activation, hits mostly activators; hit rate 0.19% among 320,000; AID 485349; further: potency means the concentration at half of the fitted maximal effect; % of control where 0% means no effect; nearly all actives have a fitted effect of over 45% in size
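hTERT-immortalized A-T patient fibroblasts (F2112), 500 cells/well in OPTI-MEM, 1% FBS, got compounds for 60 min, then NCS for 30 min at 37C. Lysates were then assayed for phospho-KAP-1 by AlphaLISA (anti-pKAP1 donor, anti-KAP1 acceptor beads), 6 hr at 25C.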
Starred values were filed as active, the others as inactive; u = inconclusive; x = no result given; [ ] = dose if it differs, or a comment. Unless noted, the call rests on the fitted dose curve; in most records, active means well fitted curve in the direction sought with a large enough effect; inconclusive means small, poorly fitted or top-dose-only effect, or another doubt; inactive means no such curve, though single readings can be large; an effect the other way counts as inactive or inconclusive.

SMILES TRPV1_ag TRPV1_PAM IMPase_Li_cell A-T_KAP1_phos
CCOC(=O)CN1C(=O)N[C@@H](c2cccc(C(F)(F)F)c2)[C@H](C(=O)OC)[C@H]1C x x 5.5% x
CCN(CC)c1ncnc2ccc(Br)cc12 0.1 -9.0 25.1µM* -4.6%
CS(=O)(=O)c1ccc2nc(NC(=O)c3ccco3)sc2c1 0.8 -6.2 3.6% 3.8%
O=C(NCCCc1ccccc1)c1ccc(F)cc1 87.6* -27.9 x 11.2%
COCc1cc(C)nc2sc(C(=O)Nc3ccccc3F)c(N)c12 2.1 0.7 x 30.0%
O=C(Cc1ccccc1)NCCCc1ccccc1 -0.4 19.5 -5.6%[38.3_µM] 1.1%
C[N+](C)([O-])Cc1cc(-c2ccccc2)ccc1O x x -9.4% x
CC(=O)c1sc2nc(-c3cccs3)ccc2c1N -2.6 4.8 -24.1%[38.3_µM] -0.4%
CCN1/C(=C/C=C/C=C/c2sc3ccccc3[n+]2CC)Sc2ccccc21 -3.8 29.0 -3.0% 31.6µM*
COc1ccc(OCC(=O)NC(=S)Nc2ccc3c4c(cccc24)CC3)cc1 1.3 -5.0 7.08µM* -9.1%
COc1ccc2[nH]cc(CCNc3cc(-c4c(C)noc4C)ncn3)c2c1 x x -4.4% x
C=CCN1c2ccccc2[C@]23C[C@@H](C(=O)OC)N(C(=O)COCc4ccccc4)C2=NC(C(=O)OC)=C(C(=O)OC)[C@H]13 x x 5.1% x

Compound activity: PubChem, National Center for Advancing Translational Sciences (NCATS)
